Assay outcomes from PubChem.
Redox H2O2 prof – compounds producing H2O2 with reducing agent – biochemical, NIH compound library profiling, artefact control for MLSCN library redox annotation, primary screen; DTT-dependent redox cycling H2O2, phenol red/HRP absorbance; 100% = 100 µM peroxide control, 0% = buffer; activation, % at 10 µM; 200,000 compounds, 0.03% hits;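 active means activation of at least 50% relative to the plate's high and low controls in the primary single-dose screen; inactive means activation below 50%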;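 further: compound incubated with DTT at 0.8 mM final as the reducing agent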
PKD1 kinase inh – blocks activity of human protein kinase D1. Q15139. PKD1 kinase fluorescence polarization assay. inhibition, % (concentration not given with the values). 200,000 compounds, 0.056% hits; in the data active means inhibition above about 50%
TNF necrop inh – blocks TNF-alpha induced death of Jurkat FADD-/- cells; Jurkat FADD-/- TNF necroptosis rescue, ATP luminescence, 24 h; 0 = TNF only, 100 = no-TNF cells; 220,000 compounds, 0.068% hits; activation (protection from cell death), % at 10 µM; AID 463075;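 active means activation, meaning protection from cell death, of at least 50% relative to plate controls; inactive means activation below 50%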;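 further: necroptosis triggered by 40 ng/mL TNF-alpha added together with compound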
L929 necroptosis – blocks zVAD induced death of L929 cells; viability rescue, % at 10 µM; 220,000 compounds, 0.38% hits; L929 zVAD necroptosis rescue, ATP luminescence, 24 h; with zVAD 60 µM; AID 1377;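 active means activation, scaled between plate controls, above about 75%, limit read from the data; inactive means activation under that limit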
WT yeast gro inh – growth inhibition of WT yeast, mitochondrial fusion screen. inhibition, % at 10 µM. mitochondrial fusion phenotypic screen, WT strain. 190,000 compounds, 2.1% hits; in the data active means inhibition above about 58%; tested in S. cerevisiae
PERK inhibitor – blocks human PERK kinase; Q9NZJ5; CHO PERK-DD fusion, SEAP luminescence translation reporter; inhibition, % at 5.6 µM; 220,000 compounds, 0.17% hits;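 active means inhibition above the mean inhibition of all tested compounds plus 3 SD, set separately per screening campaign, cut at about 2.9% in these data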;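 further: PERK kinase domain activated by AP20187 dimerizer at 100 nM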
Target sequence (Q9NZJ5 whole entry, looked up, the tested form may be a part): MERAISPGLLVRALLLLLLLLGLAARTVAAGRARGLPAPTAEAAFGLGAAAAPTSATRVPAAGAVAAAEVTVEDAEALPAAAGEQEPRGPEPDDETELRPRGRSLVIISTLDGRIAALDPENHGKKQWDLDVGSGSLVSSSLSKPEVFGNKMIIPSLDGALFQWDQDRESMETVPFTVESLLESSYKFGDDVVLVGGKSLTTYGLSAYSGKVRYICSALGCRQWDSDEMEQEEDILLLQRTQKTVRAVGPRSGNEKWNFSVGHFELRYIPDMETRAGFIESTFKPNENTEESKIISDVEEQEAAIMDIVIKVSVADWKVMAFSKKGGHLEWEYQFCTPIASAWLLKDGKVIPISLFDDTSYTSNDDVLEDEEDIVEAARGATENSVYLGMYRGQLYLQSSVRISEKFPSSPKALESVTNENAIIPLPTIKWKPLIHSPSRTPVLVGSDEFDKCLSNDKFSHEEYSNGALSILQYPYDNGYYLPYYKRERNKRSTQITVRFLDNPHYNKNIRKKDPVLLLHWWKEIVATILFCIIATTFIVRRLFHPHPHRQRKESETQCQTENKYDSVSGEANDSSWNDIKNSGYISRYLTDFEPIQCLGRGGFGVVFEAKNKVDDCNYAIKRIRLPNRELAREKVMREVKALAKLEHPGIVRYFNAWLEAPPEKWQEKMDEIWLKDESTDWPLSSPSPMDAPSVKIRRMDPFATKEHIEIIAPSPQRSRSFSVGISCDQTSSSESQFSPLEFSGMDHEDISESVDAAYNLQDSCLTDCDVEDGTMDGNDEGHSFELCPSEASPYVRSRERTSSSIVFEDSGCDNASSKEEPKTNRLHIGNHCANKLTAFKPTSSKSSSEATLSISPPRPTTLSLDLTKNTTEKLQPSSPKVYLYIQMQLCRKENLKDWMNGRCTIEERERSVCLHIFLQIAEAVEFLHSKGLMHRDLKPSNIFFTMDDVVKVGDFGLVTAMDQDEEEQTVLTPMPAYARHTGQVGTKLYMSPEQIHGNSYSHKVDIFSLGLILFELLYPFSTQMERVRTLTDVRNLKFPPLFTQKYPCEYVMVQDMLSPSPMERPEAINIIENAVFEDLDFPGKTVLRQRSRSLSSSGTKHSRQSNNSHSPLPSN
Numbers stand for hits; . = inactive; / = no result given. Hits are enriched below; roughly 2.4% of the tested compounds scored in any of these assays.

SMILES	Redox H2O2 prof	PKD1 kinase inh	TNF necrop inh	L929 necroptosis	WT yeast gro inh	PERK inhibitor
COCCCN1C(=O)/C(=C\c2ccc3c(c2)OCO3)C(C(=O)OC)=C1C	.	.	.	.	.	3.2
CCCn1c2c(c(O)c(C(=O)Nc3nccs3)c1=O)CCCC2	.	.	.	.	76	.
Cc1ccc(-c2nnc(NCc3ccccc3)c3ccccc23)cc1	.	.	.	.	.	.
S=C(NCc1ccco1)NC1CCCc2ccccc21 (stereo not drawn)	.	.	.	.	.	.
Cc1cc(C)cc(Nc2ccc(C(=O)O)cc2N)c1	.	.	.	.	.	.
CCCCOC(=O)Nc1cccc(C(=O)OCC)c1	.	.	.	.	73	.
CCN(CC)CCN(C(=O)Cn1nnc(-c2ccc(C)o2)n1)C(C(=O)NC(C)(C)C)c1cccs1 (stereo not drawn)	.	.	.	.	.	.
CC(CNC(=O)C(=O)NC(C)CCc1ccccc1)Cc1ccccc1 (stereo not drawn)	.	.	.	.	.	.
CCNC(=S)NNC(=O)CCn1cc(C)cn1	.	.	.	.	.	.
C=CCNC(=S)N/N=C/c1ccc(C(C)(C)C)cc1	.	.	.	.	76	.
CCN1CCCc2cc(CN(CCN3CCOCC3)C(=S)Nc3cccc(OC)c3)ccc21	.	.	.	.	.	.
CCc1ccc(C2=NN(c3ccc(S(N)(=O)=O)cc3)C(c3ccc(F)cc3)C2)cc1 (stereo not drawn)	.	.	.	.	94	.
O=C(CSc1ccc2ccccc2c1)Nc1ccncc1	.	.	.	.	.	.
CCC(C)(C)NC(=O)C(c1ccc(OC)cc1)N(Cc1cccs1)C(=O)CCC(=O)Nc1cc(C)on1 (stereo not drawn)	.	.	.	.	.	.
COc1ccc(C2C(C#N)=C(C)NC3=C2S(=O)(=O)c2ccccc23)cc1 (stereo not drawn)	.	.	.	.	58	.
C=CCn1c(SCC(=O)Nc2ccc3c(c2)CCC3)nnc1-c1cccs1	.	.	.	.	70	.
Cn1c(=O)c2c(SCc3ccccc3)nc(-c3ccco3)nc2n(C)c1=O	.	.	.	.	.	4.2
CCOC(=O)C1(Cc2ccccc2Cl)CCN(C(=O)CCn2ccnc2C)CC1	.	.	.	.	.	.
CCOc1cc(S(=O)(=O)NCc2ccncc2)ccc1Cl	.	.	.	.	.	.
CCOC(=O)C1=C(C)N=C2SCCC(=O)N2C1c1sccc1C (stereo not drawn)	.	.	.	.	64.7	.
COc1ccc2cc3cc(C(=O)NCCN4CCc5ccccc5C4)sc3nc2c1	.	.	.	.	58	.
Cc1ccccc1NC(=S)N(Cc1ccccn1)Cc1ccccc1Cl	.	.	.	.	68.6	.
O=C1C=C(Nc2ccc(Cl)cc2)CC(c2ccc(Cl)cc2)C1 (stereo not drawn)	.	.	.	.	68	.
CCCNC(=O)Cc1c(C)oc2ccccc12	/	/	.	.	/	.
COc1ccc(NS(=O)(=O)c2ccc(/C=C/C(=O)O)cc2)cc1S(=O)(=O)N1CCOCC1	/	/	.	.	/	.
SMILES	Redox H2O2 prof	PKD1 kinase inh	TNF necrop inh	L929 necroptosis	WT yeast gro inh	PERK inhibitor
CC(NC(=O)Nc1nnc(C(F)(F)F)s1)(C(F)(F)F)C(F)(F)F	.	.	.	.	70	.
C=C(C)C1Cc2c(C)nn(-c3cccc4ccccc34)c2C1 (stereo not drawn)	.	.	.	.	85.7	.
CCC(=O)N1CCc2cc(Br)cc(S(=O)(=O)N3CCN(c4ccccn4)CC3)c21	/	/	/	/	.	/
N#CC1=C(N)SC(N)=C(C#N)C1c1c(Cl)cccc1Cl	.	.	.	.	63	.
COc1cc(C2Nc3ccccc3C(=O)N2c2ccccc2OC)ccc1O (stereo not drawn)	.	.	.	.	.	.
O=C(Nc1nc2ccccc2n1CCOc1ccc(Cl)cc1)c1ccco1	.	.	.	.	70	.
N#CC1=C(N)SC(N)=C(C#N)C1CCc1ccccc1	.	.	.	.	.	.
Cc1cccc(OCCCCCn2ccnc2)c1C	.	.	.	.	67	.
CN(C)c1nnnn1-c1cccc(Oc2ncc(C(F)(F)F)cc2Cl)c1	.	.	.	.	.	.
S=C(NCc1ccccc1)NC1CCCc2ccccc21 (stereo not drawn)	.	.	.	.	72	.
